Bioassay records as filed in PubChem.
Only some compounds are listed: those with a hit (about 2.4% of all), similar ones and a draw of the others.
D2 ag-1: activates the human D2 dopamine receptor | 360,000 compounds, 0.084% hits | activation, % (test concentration not listed) | DiscoveRx PathHunter D2 beta-arrestin, luminescence, 90 min; 100% = 57 uM dopamine signal | P14416 | AID 624465; in the data active = activation above about 40%
Target sequence (P14416 whole entry, looked up): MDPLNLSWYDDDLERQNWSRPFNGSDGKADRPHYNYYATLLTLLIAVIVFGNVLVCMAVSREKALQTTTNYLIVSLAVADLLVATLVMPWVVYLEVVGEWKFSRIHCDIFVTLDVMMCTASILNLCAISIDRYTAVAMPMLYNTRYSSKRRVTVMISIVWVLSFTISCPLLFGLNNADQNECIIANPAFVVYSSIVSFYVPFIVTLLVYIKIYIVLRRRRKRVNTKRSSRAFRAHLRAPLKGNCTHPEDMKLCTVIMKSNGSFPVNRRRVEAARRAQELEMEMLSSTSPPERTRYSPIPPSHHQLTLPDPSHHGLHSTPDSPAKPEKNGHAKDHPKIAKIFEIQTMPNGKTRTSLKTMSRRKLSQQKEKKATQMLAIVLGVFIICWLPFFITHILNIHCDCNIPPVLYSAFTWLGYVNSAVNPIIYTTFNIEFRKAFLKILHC
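Agonist mode: compounds alone added to overnight-plated D2 PathHunter cells for 90 min at 37 C, with 57 uM final dopamine (EC100) defining full response. Beta-arrestin recruitment detected by chemiluminescent reagent, read after 1 h at ambient temperature.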
D2 PAM-1: positively modulates the human D2 dopamine receptor allosterically | P14416 | HEK293 T-REx D2, calcium flux, EC20 dopamine potentiation | potentiation, % at 10 µM | 340,000 compounds, 0.34% hits | AID 485347;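 active = potentiation over 3 SD above the plate norm, cut at about 30% in these data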; also: 0% is about no effect
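Potentiation of an EC20 dopamine calcium response is measured in a force-coupled, tetracycline-inducible Hek293 Trex D2 line. Compound-only kinetic reads over 180 s flag agonists before dopamine addition.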
D2 PAM-2: positive allosteric modulators of human D2 dopamine receptor; potentiation, % (no concentration beside the values); 360,000 compounds, 0.23% hits; DiscoveRx D2 beta-arrestin cells, luminescence, 90 min; 100% = 57 uM dopamine signal; in the data active = potentiation above about 50%
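PathHunter D2 cells, attached overnight at 37 deg C, received compound in DMSO plus dopamine at EC20 (50 nM final) for 90 min at 37 deg C. Beta-arrestin recruitment was read as luminescence after 1 h with detection reagent at ambient temperature.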
D2 ag-2: agonists of human D2 dopamine receptor. 340,000 compounds, 0.53% hits. activation, % at 2 µM. P14416. HEK293 T-REx D2 cells, calcium flux agonist mode. AID 485358;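 active = activation over 3 SD above normal in the single-dose calcium agonist read, cut at about 30% in these data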; also: 0% is about no effect
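In this primary screen, compounds producing a positive calcium signal within 180 s of addition to tetracycline-induced, force-coupled HEK293 Trex D2 cells are flagged; cells are dye-loaded with a no-wash calcium kit beforehand.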
D2 antagonist: D2 dopamine receptor (human) antagonism; P14416; 340,000 compounds, 2% hits; HEK293 TREx D2 cells, calcium flux, dopamine EC80; AID 485344; inhibition, % at 10 µM; in the data active = inhibition above about 30%; inactive = below that, where a call was filed; also: 0% is about no effect
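Cells plated overnight at 30 C with tetracycline; no-wash calcium dye, 30–90 min RT; 10 s baseline; compound pinned; 180 s read; EC80 dopamine added; another 180 s read.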
Starred values were filed as active, the others as inactive; . = no result given.

SMILES | D2 ag-1 | D2 PAM-1 | D2 PAM-2 | D2 ag-2 | D2 antagonist
OCCNCCOCCOc1ccccc1-c1ccccc1 | -4 | -24 | -35 | 28 | 33*
Cc1cccc(SC2CCN(Cc3nc(CC4CC4)no3)CC2)c1 | 3 | 2 | 5 | 1 | -15
COc1cccc(NC(=O)C2CCCN2C(=O)Nc2cccc(F)c2)c1 (stereo unspecified) | -2 | -2 | 3 | 0 | 2
Cc1sc(-n2cccc2)c(C(C)NC(=O)Nc2ccccc2Cl)c1C (stereo unspecified) | . | . | . | 0 | .
CCN(CC)S(=O)(=O)c1ccc(O)c(NC(=O)CN2CCc3ccccc3C2)c1 | -3 | -4 | -5 | 4 | -6
Cn1c(CCN2CCCCC2)nc2cc(NS(=O)(=O)c3ccc(F)cc3)ccc21 | -4 | -18 | -46 | 1 | 32*
N#C/C(=C\c1coc2ccc(O)cc2c1=O)C(=O)Nc1nc2ccccc2s1 | 8 | -1 | 0 | 59* | -8
O=C(NCC1c2ccccc2CCN1C(=O)CN1C(=O)c2ccccc2C1=O)C1CCCCC1 (stereo unspecified) | -2 | -5 | -10 | 0 | 30*
Cc1ccc(S(=O)(=O)NCCSc2ncccn2)cc1 | -7 | -34 | -4 | 0 | 86*
COc1ccccc1C(=O)NC1(C(F)(F)F)C(=O)Nc2c1c(=O)[nH]c(=O)n2-c1ccc(F)cc1 (stereo unspecified) | . | 2 | . | 0 | .
CC1CN(C(=O)CCC(=O)NCCCN2CCN(Cc3ccccc3)CC2)c2cc(Cl)ccc2O1 (stereo unspecified) | -12 | -32 | -34 | 1 | 37*
Cc1c(C(=O)NCCc2ccccc2)cccc1-n1cnc2cccnc21 | . | 2 | . | 1 | .
Oc1ccccc1N1CCN(C(=S)Nc2ccc(SC(F)F)cc2)CC1 | 8 | 7 | 23 | 3 | -10
COc1ccc2c(CN3CCCC3)cc(=O)oc2c1 | -6 | . | -13 | . | .
Nc1cc(=O)[nH]c(SCC(=O)Nc2ccc(Cl)c(Cl)c2)n1 | -1 | -6 | -9 | 1 | -8
COC(=O)Cn1c(=O)c2cccn2c2ccc(F)cc21 | . | 8 | . | 1 | .
O=C(O)c1ccccc1-c1ccc(/C=C/c2cc(C(F)(F)F)[nH]c(=O)n2)o1 | -3 | 2 | 0 | 45* | 16
CCn1c(NCc2cccc(Cl)c2)nc2ccccc21 | . | -3 | . | 1 | .
COc1ccc(NS(=O)(=O)c2cc(NC(=O)CCNC(C)=O)ccc2N2CCCCC2)cc1 | 2 | 4 | -2 | 0 | 37*
O=[N+]([O-])c1ccc(S(=O)(=O)c2ccccc2)nc1 | 48* | 1 | -65 | 0 | -8
CCc1cccc(N=c2c([N+](=O)[O-])nn(-c3ccc(Cl)cc3)n2O)c1 | 10 | -7 | 87* | 0 | 10
CC(=O)Nc1cccc(NC(=O)CSc2nnc(Cc3cccn3C)n2-c2ccc(F)cc2)c1 | -3 | -2 | -19 | -3 | 49*
O=C(NCc1ccncc1)c1cn(-c2ccccc2)nc1-c1cccnc1 | -2 | -16 | 23 | -1 | 14
CCC(Oc1ccccc1)C(=O)NC1C(=O)N2C1SC(C)(C)C2C(=O)O (stereo unspecified) | 4 | 5 | 4 | 0 | -1
CCN(C(=O)c1c(OC)cccc1OC)c1nnc(-c2cccnc2)s1 | 1 | 52* | 0 | 0 | -13
SMILES | D2 ag-1 | D2 PAM-1 | D2 PAM-2 | D2 ag-2 | D2 antagonist
CC(=O)c1ccc(OCC(O)CN2CCN(S(=O)(=O)c3c(C)cc(C)cc3C)CC2)cc1 (stereo unspecified) | 1 | 2 | -6 | 1 | 0
COc1ccc(S(=O)(=O)n2nc(-c3cc(OC)c(OC)c(OC)c3)cc2N)cc1OC | -2 | 3 | -1 | 0 | 1
COc1cc(-c2nc3n(n2)C(c2ccc(F)cc2)C(C(N)=O)=C(C)N3)cc(OC)c1OC (stereo unspecified) | . | 9 | . | 0 | .
CC(C)C(=O)Nc1nnc(Cc2ccccc2)s1 | -3 | 6 | -3 | 1 | 30*
COc1cc(N)c(Cl)cc1C(=O)OCC(=O)N1CCc2ccccc21 | 1 | 7 | -3 | 1 | -3
Cc1ccc(NC(=O)CN2C(=O)CC(c3ccc(C)c(C)c3)=Nc3ccccc32)cc1 | . | 0 | . | 1 | .
CCC(=O)Nc1cc2c3c(c1)CCN3C(=O)CC2 | -4 | 6 | -7 | 1 | 33*
O=C(COC(=O)CCNS(=O)(=O)c1ccccc1)Nc1ccc(OC(F)F)cc1 | 0 | 26 | 0 | 0 | 50*
CCOC(=O)N1CCN(C(=O)COc2ccc(S(=O)(=O)Nc3ccc(OCC)cc3)cc2)CC1 | 1 | 11 | 13 | 0 | 4
O=C1CCC(C(=O)OC(C(=O)Nc2cc(Cl)cc(Cl)c2)c2ccccc2)=NN1 (stereo unspecified) | -2 | 0 | 5 | 0 | 33*
O=C(CSc1nnc(-c2cccnc2)n1Cc1ccccc1)NCc1ccccc1 | -1 | -5 | -10 | 0 | 35*
CCn1cc(CN2CCC(C(=O)Nc3ccc(Oc4cccnc4)cc3)CC2)cn1 | -4 | -6 | 17 | -3 | 31*
COc1ccc(NC(=S)NNS(=O)(=O)c2ccc3ccccc3c2)c(OC)c1 | -1 | -4 | -5 | 2 | 43*
CC1(C)C=C(c2ccc(C=O)s2)CC(C)(C)N1 | -1 | 6 | -13 | 0 | 34*
O=C(c1ccco1)N1N=C2CCCCCC2C1(O)C(F)(F)F (stereo unspecified) | -3 | 32* | 1 | -1 | -5
CCOc1ccc(OCC)c(NS(=O)(=O)c2ccc3c(c2)CCCN3C(C)=O)c1 | . | 6 | . | 1 | .
Clc1ccccc1OCc1nnc(-c2ccccc2Br)o1 | -2 | -2 | -17 | -1 | 36*
COc1cc(/C=N/NC(=O)c2cccc3ccccc23)cc(OC)c1OC | -2 | -11 | 3 | -3 | 30*
Cc1oc2ncn(CC(C)C)c(=O)c2c1C(=O)NCCCN(Cc1ccccc1)C(C)C | . | 4 | . | 0 | .
COc1ccc(NC(=O)Cn2c3ncccc3c(=O)n2-c2ccc(C)c(C)c2)c(OC)c1 | . | -2 | . | 0 | .
Cc1nc2sc(C(=O)OCC(=O)N3c4ccccc4CC3C)c(C)c2c(=O)[nH]1 (stereo unspecified) | -1 | -7 | -1 | 5 | 52*
COc1ccc(CN2CCN(Cc3ccco3)CC2)cc1 | 0 | . | -10 | . | .
O=C(Nc1cccc(S(=O)(=O)N2CCOCC2)c1)C(c1ccccc1)N1CCCCC1 (stereo unspecified) | -2 | . | -6 | . | .
Cn1nnc(NC(=O)CSc2ccc(Cl)cc2)n1 | -1 | 8 | -5 | 0 | 40*
O=C(Cn1nc(Cc2cccnc2)c2ccccc2c1=O)Nc1cccc(C(F)(F)F)c1 | . | -1 | . | -1 | .
